Inconclusive results are not listed. The source made the active and inactive calls. Unless noted, calls come from the whole dose curve; as a rule, active = well fitted curve in the direction sought with a large enough effect in the repeat runs; inconclusive = weak or mixed curves; inactive = no such curve, though single readings can be large; an effect the other way counts as inactive or inconclusive. Non-standard residues stand in square brackets, D forms with d. Residues, ends and D or L forms follow the SMILES beside them. pGlu = O=C1CC[C@@H](C(=O)O)N1
Legend:
[1] = qHTS assay to identify small molecule antagonists of the thyroid receptor (TR) signaling pathway - cell viability counter screen (AID 743064); note: nearly all actives have a fitted effect of over 50% in size; note: potency is the fitted concentration of half-maximal effect
How it was run: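 Same-well viability check: GH3.TRE-Luc cells stimulated with 1 nM T3 alongside test compound for 23.5 h, followed by CellTiter-Fluor fluorescence.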

[2] = qHTS assay to identify small molecule antagonists of the thyroid receptor (TR) signaling pathway (AID 743065); note: nearly all actives have a fitted effect of over 55% in size; note: potency is the fitted concentration of half-maximal effect
How it was run: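 Antagonism measured as loss of luciferase signal in GH3 cells stably carrying a TRE-luciferase reporter, co-treated with compound and T3 (1 nM final) for 23.5 h at 37 C. Viability was read in the same well by CellTiter-Fluor.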

[3] = biological target: Estrogen receptor (Homo sapiens) (UniProt P03372); assay: qHTS assay to identify small molecule antagonists of the estrogen receptor alpha (ER-alpha) signaling pathway (AID 743069; active = well fitted curve in the direction sought with a large enough effect in the signal ratio in the repeat runs, not every such curve was filed as active; the % refers to the signal ratio)
How it was run: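 Antagonist mode: compounds in DMSO were co-added with 17beta-estradiol to ER-alpha-bla HEK293 cells (2% charcoal-stripped serum) and left 18 h at 37C. Reporter inhibition was measured as FRET fluorescence after 2 h LiveBLAzer substrate at room temperature.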

[4] = qHTS assay to identify small molecule antagonists of the estrogen receptor alpha (ER-alpha) signaling pathway - cell viability counter screen (AID 743074; calls by dose curve;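 note: HEK293 cells carrying ER-alpha-UAS-bla reporter stimulated with 17beta-estradiol; nearly all actives have a fitted effect of over 45% in size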)
[5] = biological target: Estrogen receptor (Homo sapiens) (UniProt P03372); assay: qHTS assay to identify small molecule agonists of the estrogen receptor alpha (ER-alpha) signaling pathway (AID 743075; calls by dose curve;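 note: HEK293 GripTite cells with ER-alpha and UAS-driven beta-lactamase reporter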)
[6] = qHTS assay to identify small molecule antagonists of the estrogen receptor alpha (ER-alpha) signaling pathway using the BG1 cell line (AID 743080; calls by dose curve;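 note: BG1 cells stimulated with 17beta-estradiol alongside compound; nearly all actives have a fitted effect of over 25% in size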; note: potency is the fitted concentration of half-maximal effect)
How it was run: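 Endogenous full-length ER-alpha in BG1-Luc-4E2 cells drives a stably integrated 4×ERE luciferase gene; compounds were tested against 17beta-estradiol over 21.5 h, with luminescence and multiplexed viability fluorescence recorded.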

[7] = qHTS assay to identify small molecule antagonists of the estrogen receptor alpha (ER-alpha) signaling pathway using the BG1 cell line - cell viability counter screen (AID 743081);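 note: compound given together with 17beta-estradiol as the ER stimulus; nearly all actives have a fitted effect of over 45% in size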
Aromatase (Homo sapiens) = Aromatase (Homo sapiens) (UniProt P11511); assay: qHTS assay to identify aromatase inhibitors (AID 743083); note: nearly all actives have a fitted effect of over 55% in size; note: potency is the fitted concentration of half-maximal effect
[8] = qHTS assay to identify aromatase inhibitors - cell viability counter screen (AID 743084);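 note: cells stimulated with testosterone during compound exposure; nearly all actives have a fitted effect of over 55% in size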; note: potency is the fitted concentration of half-maximal effect
[9] = biological target: Aryl hydrocarbon receptor (Homo sapiens) (UniProt P35869); assay: qHTS assay to identify small molecule that activate the aryl hydrocarbon receptor (AhR) signaling pathway (AID 743085); note: nearly all actives have a fitted effect of over 15% in size; note: potency is the fitted concentration of half-maximal effect;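 for activation: HG2L7.5c1 human HepG2 liver cells with stably integrated DRE-driven firefly reporter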
How it was run: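 Reporter assay in engineered HepG2 line HG2L7.5c1, whose plasmid carries twenty dioxin responsive elements upstream of firefly luciferase. Treatment lasted 24 h at 37C; ONE-Glo luminescence gauged induction.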

[10] = qHTS assay to identify small molecule that activate the aryl hydrocarbon receptor (AhR) signaling pathway - cell viability counter screen (AID 743086);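 note: HepG2 liver cells carrying the AhR DRE luciferase reporter; nearly all actives have a fitted effect of over 45% in size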
How it was run: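 Cytotoxicity counter screen: CellTiter-Fluor signal (30 min, 37 C) in 4000 HepG2 cells/well carrying the DRE-luciferase reporter, following 24 h compound exposure at 37 C.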

[11] = qHTS assay to identify small molecule phospholipidosis (PLD) inducers (AID 1259344; active = well fitted curve in the direction sought with a large enough effect; an effect the other way counts as inactive or inconclusive)
How it was run: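 Phospholipid accumulation was scored by imaging: fixed, Hoechst-counterstained HepG2 cells stained with LipidTOX Red after 24 h compound exposure at 37 C. Read-outs were pit count and pit intensity per well or per cell, with amiodarone and DMSO controls.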

[12] = biological target: Nuclear receptor subfamily 1 group I member 2 (Homo sapiens) (UniProt O75469); assay: CYP3A4 induction through human pregnane X receptor (PXR) by small molecules, qHTS assay (AID 1346984); note: nearly all actives have a fitted effect of over 40% in size
How it was run: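 Quantitative HTS in DPX-2 cells, i.e. HepG2 transfected with PXR response element and CYP3A4-promoter luciferase. Compounds in DMSO incubated 24hr at 37C; then P450-Glo CYP3A4 substrate, 3uM final, 3hr; One-Glo luminescence.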

[13] = biological target: Nuclear receptor subfamily 1 group I member 2 (Homo sapiens) (UniProt O75469); assay: Human pregnane X receptor (PXR) activation by small molecules, qHTS assay (AID 1346985); note: nearly all actives have a fitted effect of over 40% in size; note: potency is the fitted concentration of half-maximal effect
How it was run: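 DPX-2 cells (HepG2 co-transfected with a PXR response element and a CYP3A4-promoter luciferase construct) were seeded at 2,000 per well, rested 5 hr at 37C, then exposed to DMSO-dissolved compounds for 24 hr. Activation was read as luciferase luminescence.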

[14] = tested on: thyroid hormone receptor (rat, GH3 cells); assay: qHTS assay to identify small molecule agonists of the thyroid receptor (TR) signaling pathway (AID 743066; calls by dose curve)
[15] = biological target: Peroxisome proliferator-activated receptor gamma (Homo sapiens) (UniProt P37231); assay: qHTS assay to identify small molecule agonists of the peroxisome proliferator-activated receptor gamma (PPARg) signaling pathway (AID 743094; active = well fitted activation curve with a large enough effect in the signal ratio in the repeat runs, not every such curve was filed as active; the % refers to the signal ratio)
How it was run: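 Cells from the PPARg UAS-bla HEK293H line are plated and incubated 5 h at 37C. Compounds in DMSO are pinned in and left 17 h at 37C. LiveBLAzer B/G substrate is then added for 1 h at room temperature before fluorescence is measured.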

[16] = biological target: Estrogen receptor (Homo sapiens) (UniProt P03372); assay: qHTS assay to identify small molecule agonists of the estrogen receptor alpha (ER-alpha) signaling pathway using the BG1 cell line (AID 743079); conditions: BG1Luc4E2 cells, ERE-luciferase agonist, 22 h; activation: at 70.3 µM (top of the series); note: nearly all actives have a fitted effect of over 20% in size

Measured: Potency

Sequence of Peroxisome proliferator-activated receptor gamma (Homo sapiens) (P37231 whole entry, looked up): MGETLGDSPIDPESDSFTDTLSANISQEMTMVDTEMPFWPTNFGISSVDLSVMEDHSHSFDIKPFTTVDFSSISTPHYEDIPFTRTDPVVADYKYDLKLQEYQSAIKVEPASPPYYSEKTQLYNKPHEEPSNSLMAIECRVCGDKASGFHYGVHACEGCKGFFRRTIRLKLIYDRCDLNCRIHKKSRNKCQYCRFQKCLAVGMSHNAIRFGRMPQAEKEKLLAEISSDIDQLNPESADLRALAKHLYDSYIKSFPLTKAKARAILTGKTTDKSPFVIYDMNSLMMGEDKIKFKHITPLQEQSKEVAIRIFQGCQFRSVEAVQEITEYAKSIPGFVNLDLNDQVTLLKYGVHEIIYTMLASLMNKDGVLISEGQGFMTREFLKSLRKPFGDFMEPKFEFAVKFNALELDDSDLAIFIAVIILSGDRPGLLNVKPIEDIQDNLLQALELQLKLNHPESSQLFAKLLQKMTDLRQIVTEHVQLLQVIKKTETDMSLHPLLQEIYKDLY
Sequence of Estrogen receptor (Homo sapiens) (P03372 whole entry, looked up): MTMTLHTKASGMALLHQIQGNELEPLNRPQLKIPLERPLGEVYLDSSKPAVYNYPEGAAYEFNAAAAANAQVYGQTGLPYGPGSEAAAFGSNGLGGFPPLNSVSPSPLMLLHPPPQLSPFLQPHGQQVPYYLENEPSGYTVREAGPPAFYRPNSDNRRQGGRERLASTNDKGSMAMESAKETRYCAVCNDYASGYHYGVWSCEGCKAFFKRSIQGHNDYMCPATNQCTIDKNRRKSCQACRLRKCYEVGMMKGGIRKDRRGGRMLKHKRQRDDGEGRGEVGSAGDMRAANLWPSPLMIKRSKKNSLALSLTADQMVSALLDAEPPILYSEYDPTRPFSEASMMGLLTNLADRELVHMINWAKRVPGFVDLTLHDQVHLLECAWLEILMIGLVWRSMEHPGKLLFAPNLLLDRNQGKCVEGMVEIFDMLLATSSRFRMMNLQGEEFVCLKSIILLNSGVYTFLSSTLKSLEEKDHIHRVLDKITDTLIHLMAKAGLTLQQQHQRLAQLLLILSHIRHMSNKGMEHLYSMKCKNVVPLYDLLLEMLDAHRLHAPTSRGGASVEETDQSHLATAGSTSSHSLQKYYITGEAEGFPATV
Sequence of Aryl hydrocarbon receptor (Homo sapiens) (P35869 whole entry, looked up): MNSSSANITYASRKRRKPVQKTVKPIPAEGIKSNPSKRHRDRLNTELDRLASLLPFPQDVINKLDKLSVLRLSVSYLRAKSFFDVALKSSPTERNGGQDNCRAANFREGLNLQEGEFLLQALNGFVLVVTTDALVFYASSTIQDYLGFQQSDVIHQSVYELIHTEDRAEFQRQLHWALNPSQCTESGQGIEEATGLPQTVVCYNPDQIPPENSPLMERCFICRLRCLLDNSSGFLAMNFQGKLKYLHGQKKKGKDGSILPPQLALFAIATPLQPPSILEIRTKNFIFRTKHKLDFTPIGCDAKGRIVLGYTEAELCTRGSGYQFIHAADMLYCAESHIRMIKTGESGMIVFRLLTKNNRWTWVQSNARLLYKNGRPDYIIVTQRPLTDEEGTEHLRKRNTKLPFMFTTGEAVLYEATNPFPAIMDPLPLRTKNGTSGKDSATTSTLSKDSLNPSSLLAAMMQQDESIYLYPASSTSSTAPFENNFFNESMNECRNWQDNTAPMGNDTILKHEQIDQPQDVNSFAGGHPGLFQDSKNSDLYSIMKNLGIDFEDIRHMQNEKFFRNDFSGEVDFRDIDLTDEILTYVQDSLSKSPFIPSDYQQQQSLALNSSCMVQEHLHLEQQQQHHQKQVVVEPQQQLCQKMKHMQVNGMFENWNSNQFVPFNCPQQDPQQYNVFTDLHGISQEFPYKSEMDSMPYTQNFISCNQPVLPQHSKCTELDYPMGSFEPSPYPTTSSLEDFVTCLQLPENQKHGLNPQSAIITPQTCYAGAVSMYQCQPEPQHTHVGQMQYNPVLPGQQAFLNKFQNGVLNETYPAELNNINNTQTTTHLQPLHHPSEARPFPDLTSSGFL
Sequence of Aromatase (Homo sapiens) (P11511 whole entry, looked up): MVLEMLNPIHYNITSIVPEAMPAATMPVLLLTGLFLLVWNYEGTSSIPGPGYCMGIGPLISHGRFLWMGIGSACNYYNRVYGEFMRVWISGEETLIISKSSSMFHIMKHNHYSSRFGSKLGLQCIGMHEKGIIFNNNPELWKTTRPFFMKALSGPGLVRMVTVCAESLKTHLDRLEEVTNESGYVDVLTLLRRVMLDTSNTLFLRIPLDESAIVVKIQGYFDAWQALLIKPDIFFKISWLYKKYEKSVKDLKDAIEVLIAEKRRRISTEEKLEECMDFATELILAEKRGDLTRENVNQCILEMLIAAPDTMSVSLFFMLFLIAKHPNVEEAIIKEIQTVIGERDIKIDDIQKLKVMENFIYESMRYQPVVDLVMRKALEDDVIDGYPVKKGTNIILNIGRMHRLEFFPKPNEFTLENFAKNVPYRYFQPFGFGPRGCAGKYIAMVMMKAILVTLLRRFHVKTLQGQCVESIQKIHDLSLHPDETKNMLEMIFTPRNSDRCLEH

Cc1cc(O)c2c(c1)O[C@@]1(C)CC[C@H]3C(C)(C)CCCC34CO[C@@H]2[C@H]41 (stereo partly specified)
active: [1] 18.8 µM | [2] 13.3 µM | [6] 26.6 µM | Aromatase (Homo sapiens) 26.6 µM | [8] 29.8 µM | [13] 2.82 µM
not listed: [14] | [15] | [16]
inactive: all other assays above

O=C(/C=C/c1cccc(F)c1)NC1CC1
active: [13] 10 µM
not listed: [3] | [5] | [6] | [16]
inactive: all other assays above

CNc1cc(OC)c(C(=O)N[C@H]2CCN(Cc3ccccc3)[C@H]2C)cc1Cl
not listed: [1] | [2] | [7] | [13] | [14]
inactive: all other assays above

CC(NNC(=O)c1ccccc1)c1ccccc1 (stereo unspecified)
inactive: [4] | [7] | Aromatase (Homo sapiens) | [8] | [10] | [15] | [11] | [12]
active: [9] 11.9 µM

CCCC1C(=O)N2C(N(C)C)=Nc3ccc(C)cc3N2C1=O (stereo unspecified)
not listed: [3] | [5] | [6] | [9] | [12] | [15] | [16]
inactive: all other assays above

CC(=O)[C@@]1(O)CC[C@H]2[C@@H]3C=C(Cl)C4=CC(=O)[C@@H]5C[C@@H]5[C@]4(C)[C@H]3CC[C@@]21C
not listed: [3]
inactive: all other assays above

NCCCC[C@H](N)C(=O)O
not listed: [2] | [3] | [14]
inactive: all other assays above

CC[C@H](C)[C@H](NC(=O)[C@H](Cc1ccccc1)NC(=O)[C@H](C)NC(=O)[C@H](CC(=O)O)NC(=O)[C@H](CCCCN)NC(=O)[C@H](CO)NC(=O)[C@@H]1CCCN1C(=O)[C@@H]1CCC(=O)N1)C(=O)NCC(=O)N[C@@H](CC(C)C)C(=O)N[C@@H](CCSC)C(N)=O ([pGlu]PSKDAFIGLM-NH2)
inactive: [4] | [7] | Aromatase (Homo sapiens) | [8] | [10] | [15] | [11] | [12] | [13]

COc1ccc(CCNC[C@H](O)c2ccc(O)cc2)cc1OC
not listed: [1] | [2] | [9] | [14]
inactive: all other assays above

Cc1ncc(C[n+]2csc(CCOP(=O)(O)OP(=O)(O)O)c2C)c(N)n1
not listed: [1] | [3] | [5] | [6] | [16]
inactive: all other assays above

C#CCOc1ccc2c(C)cc(=O)oc2c1
not listed: [1] | [3] | [6] | [9] | [13]
inactive: all other assays above

O=C(c1cc2ccccc2o1)N1CCN(Cc2ccccc2)CC1
not listed: [1] | [3] | [6] | [9] | [12]
inactive: all other assays above

CCN(CC)CCOC(=O)c1ccc(N)cc1Cl
not listed: [7] | [9] | [12] | [13]
inactive: all other assays above

CC(=O)O[C@H]1C[C@@]2(C)[C@@H](C[C@@H](O)[C@H]3[C@@]4(C)CC[C@@H](O)[C@@H](C)[C@@H]4CC[C@@]32C)/C1=C(\CCC=C(C)C)C(=O)O
not listed: [1] | [12]
inactive: all other assays above

COC(=O)[C@H]1[C@H]2C[C@@H]3c4[nH]c5cc(OC)ccc5c4CCN3C[C@H]2C[C@@H](OC(=O)/C=C/c2cc(OC)c(OC)c(OC)c2)[C@@H]1OC
not listed: [2] | [6] | [9] | [10] | [12]
inactive: all other assays above

Source: PubChem BioAssay (Tox21)
